Compound activity deposited in PubChem BioAssay by The Scripps Research Institute Molecular Screening Center.
This is a sample that favours compounds with a hit; in the whole collection about 3.5% have one here.
GPR151 activ: activators of human GPR151 | Q8TDV0 | PathHunter beta-arrestin GPR151 cells, luminescence | activation, % at 11.2 µM | hit rate 1% among 650,000 | AID 1508602; in the data active means activation above about 4.9%
Target sequence (Q8TDV0 whole entry, looked up): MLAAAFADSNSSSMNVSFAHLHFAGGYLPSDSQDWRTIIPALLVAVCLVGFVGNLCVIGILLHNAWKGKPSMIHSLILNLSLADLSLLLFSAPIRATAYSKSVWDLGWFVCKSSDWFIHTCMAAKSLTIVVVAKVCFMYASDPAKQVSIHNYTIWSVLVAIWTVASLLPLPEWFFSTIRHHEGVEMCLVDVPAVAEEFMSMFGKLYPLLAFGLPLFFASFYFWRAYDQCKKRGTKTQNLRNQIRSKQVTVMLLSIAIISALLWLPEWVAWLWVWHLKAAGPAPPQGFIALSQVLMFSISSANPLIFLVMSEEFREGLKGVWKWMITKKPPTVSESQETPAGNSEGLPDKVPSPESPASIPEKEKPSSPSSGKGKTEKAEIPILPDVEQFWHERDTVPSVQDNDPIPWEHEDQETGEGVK
TEAD-YAP block: TEAD-YAP interaction inhibition | hit rate 1.4% among 640,000 | HEK-TIYL cells, TEAD-Gal4/YAP UAS-luciferase luminescence | inhibition, % at 9.12 µM; in the data active means inhibition above about 32%
MITF primary: human MITF inhibition, primary screen; O75030; inhibition, % at 2.6 µM; AlphaScreen MITF homodimerization, bead proximity signal; hit rate 0.91% among 650,000; in the data active means inhibition above about 50%
FBW7 act: activators of human E3 ligase FBW7 | Q969H0 | AlphaScreen FBW7–phospho-cyclin E peptide binding, activator screen | normalized activity (activation), % at 26.1 µM | hit rate 0.13% among 650,000 | AID 1259310; in the data active means normalized activity above about 1.9%;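 further: purified mutant Fbw7 with reduced substrate affinity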
Large screens that a line does not name were inactive.

O=C1/C(=C/c2ccco2)SC(=S)N1NS(=O)(=O)c1ccccc1	MITF primary 60
Cc1ccc(C(=O)O)cc1NC(=O)c1cccc(C(=O)Nc2cc(C(=O)O)ccc2C)c1	none
O=C(O)Cn1ncc2c3ccccc3n(Cc3ccccc3)c2c1=O	none
c1ccc(Nc2nc(Nc3ccc4c(c3)OCO4)c3[nH]cnc3n2)cc1	none
COc1cc(Nc2nccc(Nc3ccc(N4CCOCC4)cc3)n2)cc(OC)c1OC	TEAD-YAP block 43.7
CCOc1ccc(S(=O)(=O)NCc2ccccc2)c2ccccc12	none
CC1=NN(c2nc3ccccc3[nH]2)C(=O)C1CCC(C)C (stereo unspecified)	TEAD-YAP block 73.2
CCOC(=O)Cn1cc(/C=C2/C(=O)NC(=S)N(Cc3ccco3)C2=O)c2ccccc21	MITF primary 64
c1cn(-c2ccc(Nc3nccc(Nc4ccc5c(c4)OCO5)n3)cc2)cn1	TEAD-YAP block 36
COc1ccc(/C=N/NC(=O)C(=O)Nc2cccc(Br)c2)cc1	none
Cc1ccc2oc(-c3ccc(Cl)c(N)c3)nc2c1	TEAD-YAP block 68
COC(=O)CC1=NN(c2ccccc2)C(=O)/C1=C\c1cccs1	none
CCOC(=O)c1sc(NC(=O)COc2ccc(OCC)cc2)c(C#N)c1C	none
CCN(CC)c1ccc2c(c1)OC(N)=C(C#N)C2c1cccc(F)c1 (stereo unspecified)	TEAD-YAP block 68
NC1=NC(=O)/C(=C/C=C/c2ccc([N+](=O)[O-])o2)S1	TEAD-YAP block 35, MITF primary 98
CNC(=O)c1ccccc1Nc1cc(Nc2ccc3c(c2)CCC(=O)N3C)ncc1C(F)(F)F	TEAD-YAP block 78
Cc1ccsc1/C=N/Nc1cccc(C(=O)O)c1	TEAD-YAP block 48
COc1cccc(C(=O)NNc2nc3c(C)cccc3s2)c1	none
CCN1CCN(C(=O)c2ccc(Cn3c(=S)[nH]c4ccccc4c3=O)cc2)CC1	none
CSc1ncc(C(=O)Nc2ccc(Cl)cn2)c(C)n1	none
CCOC(=O)C1=CN(c2cc(C)cc(C)c2)C=C(C(=O)OCC)C1c1ccccc1OCC	none
O=C(NC1CC1)[C@H]1C=CCN1S(=O)(=O)Cc1ccccc1	none
O=C(CCC1(Cc2ccc(F)cc2)CCC(=O)N1)NCc1c(F)cccc1F (stereo unspecified)	TEAD-YAP block 36
CCOC(=O)c1[nH]c2ccccc2c1NC=O	FBW7 act 1.9
CCOC(=O)COc1ccc2c(C)c(-c3ccc(OC)c(OC)c3)c(=O)oc2c1	FBW7 act 2.0
N#Cc1ccc(OCC(=O)c2cccc(Cl)c2)cc1	none
O=C(NCc1cccnc1)c1ccccc1-c1nc(-c2ccccc2Cl)no1	none
Cc1c(N/N=C(\C#N)C(=O)c2ccccc2)c(=O)n(-c2ccccc2)n1C	none
Cc1c(NC(=O)CSc2ccccc2)c(=O)n(-c2ccccc2)n1C	none
Cc1c(NC(=S)NC(=O)c2cncc(Br)c2)c(=O)n(-c2ccccc2)n1C	none
COc1ccc(C(=O)O/N=C(\N)c2ccc(OC)c(OC)c2)c(OC)c1	none
Cc1cccc(OCc2nc3ccc(-c4ccnc(N)n4)cc3[nH]2)c1	TEAD-YAP block 57
O=C(NCc1ccccc1Cl)c1ccc(N2CCN(c3ccccn3)CC2)c([N+](=O)[O-])c1	none
O=C(CNC1CCCCC1)Nc1ccc([N+](=O)[O-])cc1	none
Clc1ccc(-n2ncc3c(N4CCOCC4)ncnc32)cc1	TEAD-YAP block 79.5
Cc1ccc(-c2cccc3cnc(Nc4cccc(C(=O)NC5CC5)c4)nc23)cn1	TEAD-YAP block 33
COCCNC(C)c1ccc(S(C)(=O)=O)cc1 (stereo unspecified)	none
Cc1cccc(C)c1NC(=O)C(c1ccc(Cl)cc1)N(Cc1ccco1)C(=O)c1ccc(-n2cnnn2)cc1 (stereo unspecified)	TEAD-YAP block 41
COc1cccc(OC)c1C(=O)N1CCN(Cc2ccc3ccccc3c2)CC1	none
c1cn(-c2ccc(Nc3nccc(Nc4ccc(N5CCOCC5)cc4)n3)cc2)cn1	TEAD-YAP block 50
CC(=O)Nc1nonc1-c1nc2ccccc2n1Cc1c(F)cccc1Cl	none
NC(=O)C1CCN(C(=S)NC(=O)c2cccs2)CC1	none
Cc1ccc(C(C)C)c(OCCN=Cc2c(O)n(C)c(=O)n(C)c2=O)c1	TEAD-YAP block 33.4
FC(F)(F)c1cccc(N2N=C(c3ccc(Br)cc3)CC2c2ccc(Cl)cc2)c1 (stereo unspecified)	none
CCOC(=O)C(C)Oc1ccc2cc(-c3ccc(OC)c(OC)c3)c(=O)oc2c1 (stereo unspecified)	FBW7 act 2.3
CNC(=O)c1ccccc1Nc1cc(Nc2ccc(OC3CCN(C)CC3)cc2OC)ncc1C(F)(F)F	TEAD-YAP block 73.8
CCOC(=O)c1cnc2ccc(OCC)cc2c1Nc1cccc(OC)c1	none
CCN(CC)C(=O)C1CCCN(c2nc(NCCN3CCOCC3)c3ncn(C(C)C)c3n2)C1 (stereo unspecified)	none
c1coc(-c2nc3ccccn3c2Nc2ccc3c(c2)OCCO3)c1	TEAD-YAP block 41.4
COc1ccc(O)c(C2NC(=S)NC(C)=C2C(=O)OC(C)C)c1 (stereo unspecified)	none
N#CC1=C(N)Oc2cc(N)ccc2C1c1cccc(Br)c1 (stereo unspecified)	TEAD-YAP block 55
Cc1c(C(=O)NCc2ccccn2)sc2ncn(CC(=O)N3CCOCC3)c(=O)c12	none
Cn1c(SCC(=O)O)nnc1-c1ccccc1O	TEAD-YAP block 44
Cc1sc2nc(C3CCCN(C(=O)Cc4ccc(F)cc4)C3)[nH]c(=O)c2c1C (stereo unspecified)	none
CCOc1cc(-c2nnc(SCC(=O)NCc3ccc(C)cc3)nc2-c2ccc(OC)c(OCC)c2)ccc1OC	none
COc1cc(C(=O)c2cc(Cl)ccc2N)cc(OC)c1OC	TEAD-YAP block 51.9
CC(=O)N1CCc2cc(Br)cc(S(=O)(=O)Nc3ccc(C)cc3)c21	none
CC(C)Oc1cc(O)c2c(=O)c(-c3ccc(O)cc3)coc2c1	TEAD-YAP block 57
CCOc1ccc(NC(=O)COC(=O)c2cc(=O)c3ccccc3o2)cc1	none
Fc1ccccc1CN1CCC(N2CCCCC2)CC1	none
COc1ccc(C=C(C(=O)Nc2ccccc2OC)C(=O)Nc2ccccc2OC)cc1O	TEAD-YAP block 57
Cn1nc(CC(=O)Nc2ccc(F)cc2F)c2ccccc2c1=O	TEAD-YAP block 34
Cc1scc(CN2CCN(Cc3ccc4c(c3)OCO4)CC2)c1C	none
CC(C)Oc1ccc(NC(=O)c2cccc(Cl)c2)cc1	none
Cc1ccc(/C=C2\C(=O)NC(=O)N(c3ccc(F)cc3)C2=O)o1	none
c1ccc(CN2CCC(N3CCN(C4CC5CCC4C5)CC3)CC2)cc1 (stereo unspecified)	none
CC(=O)N(C1=C(N2CCCC2)C(=O)c2ccccc2C1=O)c1ccccc1C	TEAD-YAP block 92
CCOc1ccc(C2C(C#N)=C(N)N(c3ccc(OC)cc3)C3=C2C(=O)CC(C)(C)C3)cc1 (stereo unspecified)	TEAD-YAP block 47
Cc1cccc(OCc2nnc(SC(C)C(=O)NC(N)=O)o2)c1 (stereo unspecified)	none
CCCCN(C)c1ncnc(N)c1[N+](=O)[O-]	TEAD-YAP block 41.5
O=Cc1ccccc1Nc1cc(NC(=O)Cc2ccc3c(c2)OCO3)ncc1Cl	TEAD-YAP block 57.2
O=C(Cc1ccc2c(c1)OCO2)Nc1cc(Nc2ccccc2-c2nn[nH]n2)c(F)cn1	none
Cc1cnc(Nc2ccccc2)nc1Nc1ccc(N2CCOCC2)cc1	TEAD-YAP block 61.9
CCc1ccc(C(=O)Nc2ccc(Br)cn2)cc1	TEAD-YAP block 38.1
CCOc1ccc2ncc(C#N)c(Nc3cc(OC)cc(OC)c3)c2c1	TEAD-YAP block 45
COc1ccc(NC(=O)c2c(Cl)nc(Cl)c([N+](=O)[O-])c2Cl)cc1	TEAD-YAP block 85.2
O=C(N/N=C/c1ccc([N+](=O)[O-])o1)c1ccccc1	none
COc1ccc(Cl)cc1Nc1ncnc2sc3c(c12)CCCC3	none
CCOC(=O)C(O)(c1ccc(N(CC)C(=O)c2ccccc2)cc1)C(F)(F)F (stereo unspecified)	FBW7 act 2.6
Cc1sc2nc(C)n(C3CCN(C(=O)c4ccncc4)CC3)c(=O)c2c1C	TEAD-YAP block 40
